According to PubChem BioAssay (NCI):
The panel holds about 83,000 compounds, 20% with a hit somewhere; the sample as a whole holds those more often.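 Cells were grown in 96-well plates and exposed to the test compound at a single concentration for 48 hours; results are reported as percent growth, with values below 10 considered active.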 A number with no mark means an inactive call. Calls of active or inactive are those of the source.

These compounds were tested on SF-539 CNS (assay: NCI-60 one-dose screen, 48 h (100 = growth as untreated, 0 = no growth, -100 = all killed)). Details: 10 µM.

**Q.** Which growth does the source give for `Cc1c2c[n+](C(C)C)ccc2c(C)c2c1[nH]c1ccccc12` here?
**A.** The growth was 20.8%.

**Q.** Which growth does the source give for `Cc1ccc(-n2c(C)nn3c(=O)c4c5c(sc4nc23)CN(C)CC5)cc1` here?
**A.** Its growth is 101%.

**Q.** How did the growth turn out when `CCCCCCCCCCCCCCCCCC[n+]1ccc2c(C)c3c(c(C)c2c1)c1cc(O)ccc1n3CC` was run?
**A.** Its growth is -21.2% (active).

**Q.** `Cc1c2cnccc2c(C)c2c1c1cc(O)ccc1n2C(C)C` was tested. Which growth did it give?
**A.** Its growth is 7.2% (active).

**Q.** For `COc1ccc(C(=O)CSc2nc(-c3cc(OC)ccc3OC)cc(-c3ccc(OC)cc3)c2C#N)cc1`, which growth is on record?
**A.** The growth was 86.5%.

**Q.** With `CCn1c2ccc(O)cc2c2c(C)c3c[n+](C)ccc3c(C)c21` as the compound, how does the growth read?
**A.** The growth was 12.1%.

**Q.** `Cc1ccccc1N1C(=O)c2cc(S(N)(=O)=O)c(Cl)cc2NC1C` (stereo not given) was tested. Which growth did it give?
**A.** Its growth is 111%.

**Q.** `N#Cc1c(-c2ccc(Cl)cc2)cc(-c2cc(O)ccc2O)nc1N` was tested. Which growth did it give?
**A.** The growth was -1.42% (active).

**Q.** Which growth does the source give for `CN1CCc2c(sc3nc4n(-c5ccc(Cl)cc5)c(=O)[nH]n4c(=O)c23)C1` here?
**A.** Its growth is 99.8%.

**Q.** How did the growth turn out when `Cn1c2ccccc2c2c3[nH][nH]c(=O)c3c3c4ccccc4[nH]c3c21` was run?
**A.** The growth was -20.8% (active).

**Q.** `O=C1c2c(c3c4ccccc4n(CCCCCCN4CCOCC4)c3c3[nH]c4ccccc4c23)C(=O)N1O` was tested. Which growth did it give?
**A.** Its growth is 92.4%.

**Q.** `Nc1ccccc1NC(=O)c1ccc(CCCC(=O)Nc2ccc(C3CC3N)cc2)cc1` (stereo not given) was tested. Which growth did it give?
**A.** Its growth is 30.9%.

**Q.** For `Nc1nc(-c2cccnc2)nc2c1sc(=S)n2-c1ccccc1`, which growth is on record?
**A.** Its growth is 103%.

**Q.** Which growth does the source give for `Nc1cc(-c2ccncc2)c[nH]c1=O` here?
**A.** Its growth is 104%.

**Q.** Which growth does the source give for `COc1cc2c3c(n([C@H]4CCOC4)c(=O)c2cc1OC)-c1cc2c(cc1C3=O)OCO2` here?
**A.** The growth was 1% (active).
